# Screening results from PubChem BioAssay.
# CHRM1 antagonist: blocks human M1 muscarinic receptor; inhibition, % at 3 µM; hit rate 1.3% among 360,000; P11229; AID 588852; CHO-K1 hM1, Fluo-8 calcium fluorescence, ACh EC80 antagonist;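 active means percent inhibition above its own plate's cutoff, namely the mean of that plate's compound wells plus 3 SD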;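 further: peak over basal fluorescence ratio during 140 s after agonist addition; 0% = ACh EC80 plus DMSO and 100% = DMSO alone without agonist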
# Target sequence (P11229 whole entry, looked up): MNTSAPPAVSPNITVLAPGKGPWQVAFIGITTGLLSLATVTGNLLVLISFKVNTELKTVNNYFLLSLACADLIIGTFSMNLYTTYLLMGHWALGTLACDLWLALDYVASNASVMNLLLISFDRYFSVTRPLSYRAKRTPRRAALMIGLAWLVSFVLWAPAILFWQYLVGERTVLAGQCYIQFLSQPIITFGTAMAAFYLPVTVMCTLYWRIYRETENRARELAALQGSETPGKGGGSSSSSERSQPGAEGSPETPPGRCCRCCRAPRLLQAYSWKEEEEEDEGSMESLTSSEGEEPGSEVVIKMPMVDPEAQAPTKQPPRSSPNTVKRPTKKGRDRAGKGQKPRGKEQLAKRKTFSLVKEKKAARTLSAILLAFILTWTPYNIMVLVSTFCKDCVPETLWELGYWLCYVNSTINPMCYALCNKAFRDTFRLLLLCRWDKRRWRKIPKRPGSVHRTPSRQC
# M1 PAM parental: counter-screen for M1 PAMs: effect in parental CHO-K1 cells; ATP EC20, Fluo-8 calcium fluorescence; 0% at ATP EC20, 100% at ATP max; activation, % at 3 µM; hit rate 0.02% among 360,000;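 active means activation above the run cutoff, the mean activation of all test compounds plus 3 SD, cut at about 40% in these data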;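 further: peak over basal fluorescence ratio in a 140 s read after ATP addition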
# CHO-K1 Ca antag: M1 antagonist counterscreen hit in parental CHO-K1 cells; hit rate 0.6% among 360,000; inhibition, % at 3 µM; ATP-induced calcium, Fluo-8 fluorescence;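 active means inhibition above a per-plate cutoff, the plate's mean sample inhibition plus 3 SD, cut at about 24% in these data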;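 further: 0% = DMSO plus EC80 ATP and 100% = DMSO alone without ATP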
# CHO-K1 Ca ag: nonselective activator or artifact in parental CHO-K1 cells; Fluo-8 calcium fluorescence; scaled to maximal ATP response, vehicle zero; activation, % at 3 µM; hit rate 0.48% among 360,000; AID 602248; in the data active means activation above about 15%;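 further: untransfected CHO-K1 host cells lacking M1 receptor as counterscreen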
# CHRM1 agonist: agonists of human M1 muscarinic receptor | P11229 | CHO-K1 hM1, Fluo-8 calcium fluorescence, agonist mode; 0% DMSO, 100% acetylcholine EC100 | activation, % at 3 µM | hit rate 0.33% among 360,000 | AID 588814;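 active means activation above the run's mean compound activation plus 3 SD, cut at about 16% in these data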;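 further: peak over basal fluorescence ratio within a 140 s kinetic read after compound addition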
# M1 PAM: human CHRM1 positive allosteric modulation; P11229; CHO-K1 hM1, Fluo-8 calcium fluorescence, ACh EC20; 0% = ACh EC20, 100% = maximal ACh; activation, % at 3 µM; hit rate 0.088% among 360,000; in the data active means activation above about 19%, passing the limit was not always enough
# * hit, by the source's call; x = no result given. This is a sample that favours compounds with a hit; in the whole collection about 2.3% have one here.
SMILES,CHRM1 antagonist,M1 PAM parental,CHO-K1 Ca antag,CHO-K1 Ca ag,CHRM1 agonist,M1 PAM
CCOC(=O)C1=C(CC)Nc2ccccc2N=C1NC(=O)Nc1ccc(Cl)c(Cl)c1,33*,7,24,10,5,-16
COc1ccc(C(O)c2nc(-c3ccc(N(C)C)cc3)cs2)cc1 (stereo not given),10,-8,8,24*,14,-20
CCOC(=O)Cc1csc(NC(=O)c2csc(C)c2)n1,-5,8,-1,8,0,3
Cc1nn(Cc2ccccc2)c(C)c1NC(=O)Cn1nc([N+](=O)[O-])c(Cl)c1C,-4,10,-24,1,-2,0
Cc1cc(Nc2ccc(Br)cc2F)n2nc(C)nc2n1,-21,41*,1,0,-7,8
COc1ccc(S(=O)(=O)Nc2ccc(N3CCOCC3)cc2)cc1,-5,-12,11,1,1,11
CCCn1c(=O)n(C)c(=O)c2c(SCC(=O)NCC(c3ccccc3)N(C)C)nc(CC(C)C)nc21 (stereo not given),-16,23,-1,8,-4,12
O=C(NC(=S)Nc1ccc(CN2CCOCC2)cc1)c1ccc(-c2cccc(Cl)c2)o1,58*,10,-9,2,-6,-23
O=Cc1c[nH]c2ccc(NC(=O)OCc3ccccc3)cc12,2,-28,29*,-1,2,10
C=CCOC(=O)C1=C(C)NC(=S)C(C#N)(CC=C)C1c1ccccc1Cl (stereo not given),-1,10,2,17*,5,8
Cn1c(SCC(=O)N2c3ccccc3Sc3ccc(Cl)cc32)nnc1-c1ccco1,-3,-10,-9,3,-13,-12
S=C(NCc1ccccc1)Nc1ccc(Cl)cc1,17,-4,22,12,-6,-23
COc1ccc(C(C)(O)c2nc(-c3cccc(O)c3)cs2)cc1 (stereo not given),-6,4,0,1,2,6
CCCCNC(=O)c1ccc2nc(CC)c(N(C)Cc3ccc(OC)cc3)n2c1,6,7,-5,1,-7,-10
COc1ccccc1C(NC(=O)C1CCCCC1)c1c(O)ccc2ccccc12 (stereo not given),5,16,3,20*,-5,-4
Cc1cc(F)ccc1C(O)c1ncc(-c2cccc(F)c2)[nH]1 (stereo not given),-7,-1,-2,1,1,-2
CC(C)=CCCC(C)NC(=O)NC1CCCCC1 (stereo not given),x,-9,25*,0,-3,2
O=S(=O)(c1ccc(NC(=S)NC2CCCC2)cc1)N1CCCC1,10,-10,25*,4,-7,-15
O=C(NC1CCCC1)C1CCN(C(=O)NCc2ccccc2)CC1,-6,16,-10,1,-3,11
Cc1ccc(-c2cc(C(=O)N/N=C/c3c(C)nn(C)c3C)c3ccccc3n2)c(C)c1,-10,-6,24*,0,2,7
CCCS(=O)(=O)N1CCN=C1SCc1cccnc1,0,16,1,0,-5,4
CCCNC(=O)Cn1c(=O)/c(=C\c2ccc(-c3ccc([N+](=O)[O-])cc3)o2)s/c1=C\C(=O)C(C)(C)C,37*,7,23,23*,22*,-9
CC(C(=O)N1CCN(c2ccccc2)CC1)c1ccc([N+](=O)[O-])cc1 (stereo not given),-14,-6,-2,1,3,10
CCOC(=O)C1C(=O)C=C(/C=C/c2ccc(N(C)C)cc2)CC1c1ccccc1 (stereo not given),21,6,14,22*,18*,-7
COc1ccc(-n2c(=O)c3c4c(sc3n3c(=S)[nH]nc23)COC(C(C)C)C4)cc1 (stereo not given),-20,26,-4,1,-1,11
Cc1cc(NC(=O)CS(=O)(=O)c2cn(Cc3cccc(F)c3)c3ccccc23)no1,-9,7,-2,2,17*,20
CN(C)c1ccc(/C=C/c2nc3ccccc3c(=O)n2-c2ccc(C(=O)O)cc2)cc1,39*,-4,2,17*,70*,-30
CCCN1CCN(C(=O)C2CCN(S(=O)(=O)c3ccc4c(c3)NC(=O)C(C)S4)CC2)CC1 (stereo not given),0,23,-6,1,-5,-1
CC(=O)Cc1nsc(NC(=O)c2cn(-c3ccccc3)nc2-c2ccc(Br)cc2)n1,-12,-5,25*,0,-3,13
CSCCC(NC(=O)c1ccco1)C(=O)NCC1CCCCC1 (stereo not given),-24,2,-18,0,-1,24*
